FEN1 inh: qHTS Assay for the Inhibitors of Human Flap endonuclease 1 (FEN1) | P39748 | 390,000 tested, 0.35% active | Potency, µM (doses to about 114 µM), for inactives: at the top dose activity change, negative = inhibition, actives largely listed as inhibitors | Recombinant FEN1 flap cleavage, fluorescence, 15 min; further: on the % scale 0 is the no-effect control and ±100 the full control effect; nearly all actives have a fitted effect of over 65% in size
Target sequence (P39748 whole entry, looked up): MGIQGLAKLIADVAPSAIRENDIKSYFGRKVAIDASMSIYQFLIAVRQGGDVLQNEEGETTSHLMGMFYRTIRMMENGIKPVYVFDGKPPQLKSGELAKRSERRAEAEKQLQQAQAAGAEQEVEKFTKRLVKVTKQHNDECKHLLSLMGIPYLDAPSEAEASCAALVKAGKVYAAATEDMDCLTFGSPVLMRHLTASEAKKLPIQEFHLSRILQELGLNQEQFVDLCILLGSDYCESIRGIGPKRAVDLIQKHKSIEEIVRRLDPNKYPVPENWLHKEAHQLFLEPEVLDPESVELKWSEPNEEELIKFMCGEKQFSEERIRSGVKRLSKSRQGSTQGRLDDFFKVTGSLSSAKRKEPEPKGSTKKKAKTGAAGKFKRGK
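Compounds are tested as a concentration series against 10 nM FEN1; after a 15 min room-temperature preincubation, 50 nM substrate starts cleavage, with plate reads at 0 and 15 min. Normalized responses are fitted by a Hill equation.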
POLI inh: qHTS for Inhibitors of Polymerase Iota; 390,000 tested, 1% active; DNA polymerase iota (Homo sapiens), Q9UNA4; Pol iota fluorescent replication assay, 10 min; Potency, µM (titrated, usually from 115 µM), without a hit: at the top dose activity, negative = inhibition, hits mostly inhibitors
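Fluorescent replication assay read twice, at 0 min and 10 min after adding 50 nM (final) substrate. Enzyme (10 nM) and compounds were first incubated 15 min at room temperature; enzyme-free buffer wells were negative controls.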
Pol eta inh-1: qHTS for Inhibitors of Polymerase Eta. DNA polymerase eta (Homo sapiens), Q9Y253. recombinant Pol eta, fluorescent DNA replication assay. Potency, µM (top dose mostly 114 µM), without a hit: at the top dose activity change, negative = inhibition, usual class: inhibitors. 390,000 tested, 1.2% active. AID 588591, 2011; further: on the % scale 0 is the no-effect control and ±100 the full control effect
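Pol eta at 10 nM preincubated with compounds 15 min at room temperature; reaction started with fluorescent substrate (50 nM final) and read kinetically at 0 and 10 min.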
Pol beta inh: qHTS Assay for Inhibitors of DNA Polymerase Beta; Pol beta primer extension/strand displacement, fluorescence kinetic; Potency, µM (titrated, usually from 114 µM), without a hit: top-dose activity change, negative = inhibition, hits mostly inhibitors; 340,000 tested, 1.3% active; AID 485314, 2010; further: on the % scale 0 is the no-effect control and ±100 the full control effect
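Reaction started by 50 nM substrate onto compound-treated Pol beta (10 nM, 15 min preincubation, room temperature); plates read at 0 min and 10 min. Normalized concentration-effect data fitted by four-parameter Hill equation.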
WRN inhibitor: qHTS for Inhibitors of WRN Helicase; Bifunctional 3'-5' exonuclease/ATP-dependent helicase WRN (Homo sapiens), Q14191; WRN helicase unwinding, fluorescent forked duplex, kinetic; Potency, µM (highest dose often 114 µM), without a hit: top-dose activity change, negative = inhibition, usual class: inhibitors; 360,000 tested, 0.46% active; AID 651768, 2012; further: on the % scale 0 is the no-effect control and ±100 the full control effect; nearly all actives have a fitted effect of over 55% in size
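Primary qHTS, 1536-well format. 20 nM WRN + compound, 15 min RT; start with 100 nM forked fluorophore/quencher duplex, 2 mM ATP (final); kinetic read ex 525/em 598 nm.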
Pol kappa inh-1: qHTS for Inhibitors of Polymerase Kappa; purified Pol kappa, fluorescent DNA synthesis assay, 10 min; Potency, µM (doses to about 107 µM), for inactives: at the top dose activity, negative = inhibition, actives largely listed as inhibitors; 400,000 tested, 0.53% active; AID 588579, 2011; further: on the % scale 0 is the no-effect control and ±100 the full control effect
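First, compounds were pin-transferred onto 10 nM Pol kappa. After 15 min at room temperature, substrate was added to 50 nM final. Fluorescence was then measured kinetically at 0 and 10 min.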
PGK validate: qHTS for inhibitors of Phosphogylcerate Kinase: Hit Validation Screen; shares compounds with Pol kappa inh-1; TbPGK coupled GAPDH assay, Kinase-Glo luminescence; Potency, µM (series often up to 57.5 µM), for the others: at the highest dose activity change, negative = inhibition, most hits filed as inhibitors; 500 tested, 79% active; further: on the % scale 0 is the no-effect control and ±100 the full control effect; nearly all actives have a fitted effect of over 65% in size
Pol iota confirm: qHTS for Inhibitors of Polymerase Iota: Confirmatory Assay for Cherry-picked Compounds; shares compounds with Pol kappa inh-1; Pol iota primer extension, TAMRA/BHQ fluorescence; Potency, µM, actives largely listed as inhibitors; 1,500 tested, 77% active; AID 720496, 2013
Pol kappa inh-2: qHTS for Inhibitors of Polymerase Kappa: Confirmatory Assay for Cherry-picked Compounds | Potency, µM, actives largely listed as inhibitors | shares compounds with Pol eta inh-1 | 920 tested, 76% active | purified Pol-kappa, fluorescent strand-displacement substrate
Pol eta inh-2: qHTS for Inhibitors of Polymerase Eta: Confirmatory Assay for Cherry-picked Compounds | shares compounds with Pol eta inh-1 | Pol eta primer extension, TAMRA/BHQ fluorescence, 10 min | Potency, µM, actives largely listed as inhibitors | 2,600 tested, 64% active | AID 720502, 2013
* = called active by the depositor; ? = inconclusive; / = no result given; [ ] = dose if it differs, or a comment. Rows were chosen to be rich in hits. Some 2.4% of all compounds tested hit in one or more screens of this group. The call rests on the fitted dose curve; in most records, active means well fitted curve in the direction sought with a large enough effect; inconclusive means small, poorly fitted or top-dose-only effect, or another doubt; inactive means no such curve, though single readings can be large; an effect the other way counts as inactive or inconclusive. Potency means the concentration at half of the fitted maximal effect.

SMILES	FEN1 inh	POLI inh	Pol eta inh-1	Pol beta inh	WRN inhibitor	Pol kappa inh-1	Pol iota confirm	Pol eta inh-2	others
Cc1ccnc(N2C(=O)c3ccccc3C2O)c1 (stereo not drawn)	1%	-20%	0%	43%	-3%	-1%	/	/	PGK validate=10µM*
CCCCCC(=O)Nc1cc(S(=O)(=O)O)cc2cc(S(=O)(=O)O)cc(O)c12	10µM*	1µM*	-99%	/	6.3µM*	1.4µM*	/	/	PGK validate=0.23µM*
COc1ccc2[nH]c3c(=O)n(Cc4ccc(C(=O)NCC5CCCO5)cc4)c(=S)[nH]c3c2c1 (stereo not drawn)	-31%	?	18µM*	89µM*	?	-32%	?	76*
O=S1(=O)c2ccccc2N(Cc2cccc(F)c2)c2ccccc21	-16%	6%	-8%	19%	/	-17%	/	/
CNc1ccc(C=O)cc1Cl	-7%	34%	/	/	/	-14%	/	/
O=C(O)/C=C/c1ccc([N+](=O)[O-])o1	-19%	25µM*	20µM*	?	-25%	?	30*	24*	PGK validate=4.6µM*
Cc1ccccc1Nc1cc2ccccc2c(=O)[nH]1	-1%	?	11µM*	-12%	?	-11%	75*	38*
O=C(CSc1nnc(SCc2ccccc2)s1)N/N=C/C=C/c1ccco1	?	14µM*	2.8µM*	10µM*	40µM*	25µM*	15*	19*	Pol kappa inh-2=15*
CCCN1CCN(CCCNC(=O)c2cnn(-c3ccc(F)cc3)c2-n2cccc2)CC1	-4%	10%	-1%	9%	/	5%	/	/
O=C(O)c1ccc(N/N=C/c2ccc3c(c2)OCO3)cc1	8%	23%	-12%	21%	-9%	-8%	/	/	PGK validate=10µM*
O=C(Cc1csc(N2CCOCC2)n1)N/N=C/c1ccc(O)c(O)c1O	?	?	?	?	22µM*	?	15*	43*
NCCCCCCCCCCNCCCN	/	/	/	/	/	11%[60.1 µM]	/	/
Cn1nc(-c2ccc(C(=O)Nc3ccc(F)cc3)cc2)c2ccccc2c1=O	?	?	?	16µM*	?	-12%	42*	?	Pol kappa inh-2=24*
O=C1C2C3CCCC3=C3CCCC3C2C(=O)N1c1ccccc1Cl (stereo not drawn)	1%	-29%	/	/	/	?	/	/
COc1cc(-c2noc(C)c2/C=C/c2ccc(C(=O)O)cc2)cc(OC)c1OC	-5%	?	13µM*	14µM*	?	71µM*	42*	27*
O=c1[nH]c(=O)n([C@H]2C[C@@H](O)[C@@H](CO)O2)cc1C=CBr	/	/	/	/	/	1%[60.1 µM]	/	/
COc1ccccc1Nc1cc2ccccc2c(=O)[nH]1	/	/	/	/	/	/	42*	27*
CC(C)c1nc2sc3c(N4CCCCC4)ncnc3c2c2c1CCCC2	7%	22%	-19%	0%	/	11%	/	/
FC(F)(F)C1=Nc2cccc3cccc(c23)N1	50µM*	1.6µM*	2.2µM*	/	?	6.3µM*	17*	21*	Pol kappa inh-2=7.5*
O=C(O)c1ccc2c(c1)C1C=CCC1C(c1ccncc1)N2 (stereo not drawn)	13%	50%	?	?	5%	-31%	/	/
Nc1ccccc1NC(=O)c1ccc(CNC(=O)OCc2cccnc2)cc1	/	/	/	/	/	1%[60.1 µM]	/	/
CCCN(C(=O)c1cccc(-n2cccc2)c1)c1c(N)n(Cc2ccccc2)c(=O)[nH]c1=O	-6%	10µM*	11µM*	/	50µM*	28µM*	30*	43*
Cc1cc(CC(=O)O)c2oc(-c3ccoc3)cc(=O)c2c1	?	?	8.9µM*	/	?	40µM*	34*	7.6*
COc1ccc(/C=N/NC(=O)c2ccccc2OC)cc1COc1ccc(C)cc1	-2%	14%	-9%	10%	-26%	-11%	/	/
CN(C)c1ccc(C(=O)Nc2sc(Nc3ccccc3)nc2C(N)=O)cc1	11%	79µM*	?	?	/	-3%[60.1 µM]	?	/
O=C1CCNc2ccc(-c3ccccc3)cc21	-1%	14%	-13%	8%	-21%	1%	/	/
CC(=O)N(c1ccc(Cl)cc1)C1SC(=O)N(c2ccccc2)C1=O (stereo not drawn)	-11%	?	/	/	/	0%	/	/
CC(NC(=O)C(=O)Nc1c2c(nn1-c1ccc(F)cc1)CSC2)c1ccccc1 (stereo not drawn)	2%	?	-7%	?	/	-1%[60.1 µM]	/	/
COc1ccc2c(c1)c1nnc(SC(C)C)nc1n2C	-17%	17%	/	/	/	-8%	/	/
Cc1nc(S/C(=C/c2ccc(OCc3ccc(C(=O)O)cc3)cc2)C(=O)O)n[nH]1	?	4µM*	20µM*	-26%	?	40µM*	12*	27*

Bioassay records deposited in PubChem BioAssay by National Center for Advancing Translational Sciences (NCATS).
